Test results reported in the supplement of paper PMC12669032.
Unmarked numbers belong to inactive results.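 How the source made its calls: active = AUC reduced over 20% with Padj below 0.05 in at least 2 of 3 replicates; inactive = otherwise.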

What was measured:
Roseburia intestinalis = experiment: growth AUC relative to DMSO control (median of replicates) (fraction); higher = more growth (less inhibition), active = hit call of the paper; conditions: 20 µM; 24 h
Outline: (§1)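 Area under the growth curve was normalised to the plate median of solvent-only wells, or to row and column medians on the industrial chemical plate. Growth curves came from anaerobic gut bacterial monocultures in mGAM at 37 °C, seeded at OD600 0.05 with 20 µM compound (1% DMSO), and read at OD600 hourly for 24 h with the minimum OD set to 0. The value is the median of three biological replicates grown on separate days.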

Streptococcus salivarius = experiment: as above; conditions: 20 µM; 24 h
Outline: as §1

SMILES | growth AUC (Roseburia intestinalis) | growth AUC (Streptococcus salivarius)
CC(C1CC1)C(O)(Cn1cncn1)c1ccc(Cl)cc1 (mixture of isomers) | 1.06 | 0.973
CCC(C)(CC)c1cc(NC(=O)c2c(OC)cccc2OC)on1 | 0.963 | 0.979
CCNc1nc(Cl)nc(NC(C)(C)C)n1 | 0.955 | 0.986
CC1CCCCC1NC(=O)Nc1ccccc1 (mixture of isomers) | 0.985 | 1.02
COP(=S)(OC)SC(CC(=O)O)C(=O)O (stereo unspecified) | 1.02 | 1.03
Cc1ccn2nc(S(=O)(=O)Nc3c(F)cccc3F)nc2n1 | 0.997 | 0.965
CC(C)OC(=O)Nc1cccc(Cl)c1 | 0.906 | 0.981
CN(C)C(=S)[S-].CN(C)C(=S)[S-].[Zn+2] | 0.792 | 0.925
Cc1c(COC(=O)[C@@H]2[C@H](/C=C(\Cl)C(F)(F)F)C2(C)C)cccc1-c1ccccc1 | 0.924 | 0.949
CNC(=O)N(C)c1nc2ccccc2s1 | 0.989 | 1
O=C(Nc1ccccc1)Nc1cnns1 | 0.918 | 0.891
CCC(C)[C@H]1O[C@]2(C=C[C@@H]1C)C[C@@H]1C[C@@H](C/C=C(\C)[C@@H](O[C@H]3C[C@H](OC)[C@@H](O[C@H]4C[C@H](OC)[C@@H](O)[C@H](C)O4)[C@H](C)O3)[C@@H](C)/C=C/C=C3\CO[C@@H]4[C@H](O)C(C)=C[C@@H](C(=O)O1)[C@]34O)O2.CO[C@H]1C[C@H](O[C@H]2[C@H](C)O[C@@H](O[C@@H]3/C(C)=C/C[C@@H]4C[C@@H](C[C@]5(C=C[C@H](C)[C@@H](C(C)C)O5)O4)OC(=O)[C@@H]4C=C(C)[C@@H](O)[C@H]5OC/C(=C\C=C\[C@@H]3C)[C@]54O)C[C@@H]2OC)O[C@@H](C)[C@@H]1O (stereo partly specified) | 0.571 (active) | 0.961
CCOC(=O)c1cn2nc(OP(=S)(OCC)OCC)cc2nc1C | 0.981 | 0.981
COC(C)(C)CCCC(C)C/C=C/C(C)=C/C(=O)OC(C)C (stereo unspecified) | 1.01 | 1.01
O=C1C(Cl)=C(Cl)C(=O)C(Cl)=C1Cl | 0.995 | 1.01
CC(C)N1C(=O)N(c2ccccc2)CSC1=NC(C)(C)C | 1.02 | 0.953
CCOP(=S)(OCC)Oc1ccc([N+](=O)[O-])cc1 | 1.01 | 0.93

SMILES | growth AUC (Roseburia intestinalis) | growth AUC (Streptococcus salivarius)
O=C(NC(=O)c1c(F)cccc1F)Nc1ccc(Oc2ccc(C(F)(F)F)cc2Cl)cc1F | 1.1 | 0.985
CNC(=O)CSP(=S)(OC)OC | 0.982 | 0.968
COc1cc(OC)nc(NC(=O)NS(=O)(=O)c2ncccc2C(F)(F)F)n1 | 1 | 1.01
Cn1cc(-c2ccccc2)c(=O)c(-c2cccc(C(F)(F)F)c2)c1 | 1.04 | 0.986
Clc1ccc(C2(Cn3cncn3)OCCO2)c(Cl)c1 | 0.948 | 0.915
Cc1cc(C(C#N)c2ccc(Cl)cc2)c(Cl)cc1NC(=O)c1cc(I)cc(I)c1O (stereo unspecified) | 0.15 (active) | 0.0175 (active)
C=C(C)CN(CC)c1c([N+](=O)[O-])cc(C(F)(F)F)cc1[N+](=O)[O-] | 1.01 | 0.989
CCCCCCCCCCCCC1=C(OC(C)=O)C(=O)c2ccccc2C1=O | 0.772 | 0.957
O=c1ccc(=O)[nH][nH]1 | 1.01 | 0.965
O=C(O)C(F)(F)C(F)(F)C(F)(F)C(F)(F)C(F)(F)C(F)(F)F | 1.03 | 1.02
O=C(O)COc1nc(Cl)c(Cl)cc1Cl | 1.01 | 1.01
Oc1ccc(Cl)cc1Cc1cc(Cl)ccc1O | 0.64 (active) | 0.445 (active)
CNC(=O)ON=C(CS(C)=O)C(C)(C)C (stereo unspecified) | 0.974 | 0.989
CCN(CC)N=O | 1 | 0.964
C/C(=N\NC(=O)Nc1cc(F)cc(F)c1)c1ncccc1C(=O)[O-].[Na+] | 1.06 | 0.988
Cc1cc(C)nc(NC(=O)NS(=O)(=O)c2ccccc2C(=O)OC2COC2)n1 | 0.985 | 0.909
